Bioassay records: PubChem BioAssay, National Center for Advancing Translational Sciences (NCATS)
Hits are enriched below; roughly 0.67% of the tested compounds scored in any of these assays.
Rango release inh: prevents RanGTP from dissociating the Rango-importin beta complex. O95149+P62826. Biochemical FRET Rango-importin beta, RanGTP-induced dissociation. Potency, µM (doses to about 46.1 µM), without a hit: at the highest dose activity change, negative = inhibition. 0.071% of 340,000 active; note: % of control where 0% means no effect; nearly all actives have a fitted effect of over 45% in size
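Rango FRET biosensor (snurportin-1 IBB flanked by N-terminal EYFP and C-terminal CFP10) at 0.1 uM, with 0.25 uM importin beta in PBS, 1mM DTT, 0.02% Tween-20, 0.1% BSA. 0.6 uM Ran, 2mM GTP and 0.2 uM RCC1 were then added for 45 min at room temperature. Inhibition read as loss of FRET rise.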
gsp ag: gsp mutant agonism; gsp mutant cells, cAMP HTRF, 30 min; Potency, µM (top dose mostly 76.9 µM), for the others: at the highest dose activation (cAMP increase), usual class: activators; 0.13% of 340,000 active; AID 624287; active = well fitted activation curve with a large enough effect; inconclusive = small, poorly fitted or top-dose-only effect, or another doubt; inactive = no such curve, though single readings can be large or run the other way; cell line not stated here;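 note: phosphodiesterase inhibitor Ro 20-1724 added with compounds to block cAMP breakdown; nearly all actives have a fitted effect of over 60% in size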
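Cells stably selected in G418 were plated at 2000/well, grown 16-24 hr, then given compounds in DMSO with the PDE inhibitor […] (300 uM solution added) for 30 min at 37C; cAMP was read by HTRF.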
S-ASM inh: blocks human secretory acid sphingomyelinase; 0.006% of 340,000 active; Potency, µM (doses to about 57.5 µM), for the others: at the highest dose activity change, negative = inhibition, actives largely listed as inhibitors; placental ASM, HMU-PC fluorogenic substrate, 60 min; AID 504937; P17405; active = well fitted inhibition curve with a large enough effect; inconclusive = small, poorly fitted or top-dose-only effect; inactive = no such curve, though single readings can be large or run the other way
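Human placenta-derived ASM preincubated with compound 10 min at room temperature, then reacted with 9 uM (final) fluorogenic HMU-PC substrate for 60 min at 37 C. Stop solution raises pH to 10; fluorescence read at Ex 386/Em 447 nm.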
Rango complex inh: Rango-importin beta binding inhibition; 0.031% of 340,000 active; Q14974; Potency, µM (doses to about 92.2 µM), without a hit: top-dose inhibition of complex formation; Rango CFP/YFP FRET sensor + importin beta, 45 min; AID 540263;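 note: 0% = DMSO wells and 100% = buffer wells lacking importin beta; nearly all actives have a fitted effect of over 15% in size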
Target sequence (Q14974 whole entry, looked up): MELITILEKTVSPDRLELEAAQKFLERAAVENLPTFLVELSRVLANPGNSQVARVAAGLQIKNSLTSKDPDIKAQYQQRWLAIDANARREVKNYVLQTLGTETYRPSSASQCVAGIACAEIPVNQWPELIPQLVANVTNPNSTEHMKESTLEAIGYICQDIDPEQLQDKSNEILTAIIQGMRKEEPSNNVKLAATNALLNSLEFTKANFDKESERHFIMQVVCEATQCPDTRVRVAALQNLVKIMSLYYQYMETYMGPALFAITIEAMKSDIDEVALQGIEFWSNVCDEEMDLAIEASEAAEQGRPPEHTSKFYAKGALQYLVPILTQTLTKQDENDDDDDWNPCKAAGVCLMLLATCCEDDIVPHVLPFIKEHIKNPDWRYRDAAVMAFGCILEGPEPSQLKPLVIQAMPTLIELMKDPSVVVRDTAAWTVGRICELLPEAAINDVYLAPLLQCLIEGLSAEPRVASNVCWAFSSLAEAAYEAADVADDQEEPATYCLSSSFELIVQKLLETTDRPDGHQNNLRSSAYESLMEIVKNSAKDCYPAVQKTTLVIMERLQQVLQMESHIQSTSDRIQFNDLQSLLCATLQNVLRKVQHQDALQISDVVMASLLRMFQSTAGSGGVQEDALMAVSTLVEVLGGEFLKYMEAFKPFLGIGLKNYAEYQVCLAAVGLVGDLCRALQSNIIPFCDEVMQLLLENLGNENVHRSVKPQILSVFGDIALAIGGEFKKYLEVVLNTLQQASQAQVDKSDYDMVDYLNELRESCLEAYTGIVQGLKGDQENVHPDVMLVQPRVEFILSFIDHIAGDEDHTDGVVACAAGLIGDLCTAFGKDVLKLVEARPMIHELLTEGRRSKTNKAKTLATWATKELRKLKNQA
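FRET biosensor (snurportin 1 IBB flanked by EYFP and cerulean), 50 nM, with compound 5 min, then 0.125 microM importin beta in PBS, 1 mM DTT, 0.02% Tween-20, 0.1% BSA. CFP/YFP ratio read after 45 min at room temperature; pre-read flags interference.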
gsp antag: gsp mutant antagonism; gsp-mutant cells, cAMP HTRF, 30 min; Potency, µM (titrated, usually from 76.9 µM), inactives show at the top dose activity change, negative = inhibition, most hits filed as inhibitors; 0.4% of 340,000 active; calls by dose curve; cell line not stated here;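 note: intracellular cAMP measured with PDE inhibitor Ro 20-1724 present during compound exposure; % is set by controls: 0 for no effect and ±100 for the full control effect; nearly all actives have a fitted effect of over 65% in size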
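HTRF cAMP read-out (cAMP-d2 plus anti-cAMP antibody-K in lysis buffer, 30 min RT). Before lysis, cells are exposed to compounds with […] for 30 min at 37C in DPBS containing Ca/Mg, BSA and Tween 20.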
* = called active by the depositor; i = inactive; ? = inconclusive; nt = not tested or not shown; + = active, no number; [ ] = dose if it differs, or a comment. Unless noted, calls come from the whole dose curve. Potency is the fitted concentration of half-maximal effect.

SMILES | Rango release inh | gsp ag | S-ASM inh | Rango complex inh | gsp antag
NC(=O)C(=O)N/N=C/c1c2ccccc2cc2ccccc12 | 15µM* | -9% | -5% | 2% | -1%
CCC(C)n1c(SCC(=O)NC2CCS(=O)(=O)C2)nc2ccccc2c1=O (stereo not drawn) | 3% | 6% | 5% | 6% | 13%
COc1cc(NC(c2ccccc2)c2ccccc2)cc(OC)c1OC | -6% | 0%[15.4 µM] | 6% | 2% | 11µM*
COc1ccc(-c2ocnc2C(=O)N2CCN(Cc3cccnc3)CC2)cc1 | 1% | -11% | 0% | -3% | 3%
O=C(NNC(=S)NC1CCCCC1)c1sc2ccccc2c1Cl | 4% | 22% | 2% | -1% | ?
CC(NC(=O)c1cccc(S(=O)(=O)N2CCN(Cc3ccccc3)CC2)c1)c1ccccc1Cl (stereo not drawn) | -8% | -72% | -2% | 0% | +
Cc1ccccc1OCC(=O)N/N=C/c1ccc([N+](=O)[O-])o1 | 16µM* | -17% | -7% | ? | -5%
COC(=O)CCC(C)C1CCC2C3C(OC(C)=O)CC4CC(O)CCC4(C)C3CC(O)C12C (stereo not drawn) | nt | -32% | nt | nt | nt
O=C(c1sc2ccccc2c1Cl)N(Cc1ccco1)C1CCS(=O)(=O)C1 (stereo not drawn) | 18µM* | 17% | 0% | ? | -6%
FC(F)(F)c1cnc(Nc2ccc(N3CCOCC3)cc2)c(Cl)c1 | 21% | -30% | -3% | 5% | -5%
CCC(C)Sc1cc(-c2nc3ccccn3c2NC2CCCCC2)ccc1OC (stereo not drawn) | -40% | ? | 390% | ? | -26%
C=CCC[C@H](Cc1ccc(F)cc1)C(=O)OC[C@@H](Cc1c[nH]c2ccccc12)NC(=O)[C@@H](CC=C)CC(=O)NCCO | 10% | 7% | -10% | 1% | -1%
O=C(CSc1ccc2nnc(-c3ccncc3)n2n1)Nc1ccc2c(c1)OCO2 | 9% | 16µM* | 3% | 2% | 0%
O=C(CC(c1ccccc1)c1ccccc1O)NCc1ccccc1Cl (stereo not drawn) | 0% | 0% | -1% | -6% | 35µM*
COCCCNC(=O)/C(C#N)=c1\s/c(=C\c2ccccc2OC(F)F)c(=O)n1CCCOC | 0% | 3%[15.4 µM] | 39% | ? | -1%
CC(C)c1ccc(/C=C/C(=O)n2nnc3ccccc32)cc1 | 12% | 19% | 13% | 0% | -11%
N#Cc1c(NC(=O)C2CC=CCC2C(=O)O)sc2c1CCCCCC2 (stereo not drawn) | 6% | 1% | 6% | 1% | -24%
C=CCOc1cccc(C2C(C(=O)c3ccco3)=C(O)C(=O)N2Cc2cccnc2)c1 (stereo not drawn) | -4% | 7%[15.4 µM] | -2% | -3% | 7%
CN1Cc2c(N3CCOCC3)nc(SCc3ccccc3)c(C#N)c2CC1(C)C | 8.2µM* | 16% | -1% | ? | 2%
O=C1c2ccccc2C(=O)N1CCCCc1cn(C[C@H]2CC[C@@H]([C@@H]3CC[C@H](Cn4cc(CCCCN5C(=O)c6ccccc6C5=O)nn4)O3)O2)nn1 | -10% | nt | -1% | 0% | 32µM*
CCn1c(C)nc2cc(S(=O)(=O)N3CCCCC3)ccc21 | 9% | -24% | 5% | 6% | -16%
CN(C)S(=O)(=O)N1CCC(Oc2cccc(C(=O)NCCC3=CCCCC3)c2)CC1 | -8% | -38% | -2% | -5% | 35µM*
Cc1cc(C)n(CCN(C)C(=O)C2CCC(=O)N(CCN3CCOCC3)C2)n1 (stereo not drawn) | 4% | -1% | 5% | -4% | 7%
COc1ccc(NC(=O)c2ccco2)cc1N | -6% | -51% | -3% | 0% | -13%
Cc1c(C(=O)N2CCCC2)sc(NC(=O)c2ccccc2)c1C#N | ? | -6% | -2% | ? | ?
O=[N+]([O-])c1ccc2nc(SCc3ccccc3Cl)sc2c1 | 15% | -12% | -5% | 7% | 25µM*
CC1CCN(C(=O)C2CCCN2S(=O)(=O)c2ccc(Cl)cc2)CC1 (stereo not drawn) | 0% | -51% | 0% | -1% | 1%
Cc1ccc(S(=O)(=O)NN=CC2(c3ccccc3)CC2)cc1 | nt | -35% | nt | nt | nt
